This is part of a sample that, as a whole, favours compounds with a hit. Of some 83,000 tested, about 20% had one in any assay.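 How to read the values: 0–100, growth inhibition (40 = 60% inhibited); 0, no net growth; -100 to 0, cell death (-40 = 40% of starting cells died; -100 = all dead).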 Calls of active or inactive are those of the source. Rule for the calls: active = growth percent below 10; inactive = the rest.

Consider 39 molecules from PubChem BioAssay (NCI).

One assay deals with NCI-H226 lung. The assay is described as follows: NCI-60 one-dose screen, 48 h (100 = growth as untreated, 0 = no growth, -100 = all killed). To be noted: 10 µM unless noted.
As to `CN(C)CCC(O)(Cc1ccccc1)c1ccccc1` (configuration not stated), the growth is 115% (inactive).
Consider `CCOc1cc(N)ccc1C(=O)NCCCN(CC)CC`, for which the growth is 93.6% (inactive).
The same measure, in the same setting: with `COc1ccc(-c2nnc(SCC(=O)NC3=NN=C(c4ccccc4)CS3)o2)cc1` the figure was 93.8% (inactive); with `C#C[C@]1(O)CC[C@H]2[C@@H]3CC=C4c5sc(N=C(N)N)nc5CC[C@]4(C)[C@H]3CC[C@@]21C`, 35.2% (inactive).
The same measure, in the same setting: with `CCCCCCCCN(CCCCCCCC)C(=N)c1ccnc2ccccc12` the figure was 56.5% (inactive).
The same measure, in the same setting: with `COc1cc(-c2ccc(N=Nc3c(O)c(C(=O)Nc4ccccc4OC)cc4ccccc34)c(OC)c2)ccc1N=Nc1c(O)c(C(=O)Nc2ccccc2OC)cc2ccccc12` the figure was 94.1% (inactive); with `O=C1c2ccccc2C2(c3ccc(O)cc3)c3ccccc3Oc3cccc1c32` (configuration not stated), 85.9% (inactive).
As for `Cc1c(Cl)cccc1NS(=O)(=O)c1ccccc1`, the growth is 93.1% (inactive).
For `CN(C)c1cnccn1`, the growth is 85.4% (inactive).
As to `Fc1ccc(Nc2nc3nonc3nc2Nc2ccc(F)cc2)cc1`, the growth was 14.9% (inactive).
The same measure, in the same setting: to `Cc1nc2ccccc2c(/C=C/c2ccc(Cl)cc2)c1C(=O)/C=C/c1ccc(Cl)cc1` belongs -40.6% (active); to `Fc1ccc(Nc2nc(Nc3ccc(-c4nc5ccccc5[nH]4)cc3)c3cn[nH]c3n2)cc1`, 86.9% (inactive); to `Nc1ccc(-c2cc3c(Nc4ccc(OCc5cccc(F)c5)c(Cl)c4)ncnc3s2)cc1`, 53.5% (inactive).
The same measure, in the same setting: with `O=[N+]([O-])c1ccc(-c2cc3c(Nc4ccc(Cl)c(C(F)(F)F)c4)ncnc3s2)cc1` the figure was 20.1% (inactive); with `O=[N+]([O-])c1ccc(-c2cc3c(Nc4ccc(Sc5nc6ccccc6s5)c(Cl)c4)ncnc3s2)cc1`, 76.2% (inactive).
The same measure, in the same setting: with `CCOC(=O)N1CCc2c(sc3c2C(=O)N[C@H](c2ccc(OC)cc2)N3)C1` the figure was 94.7% (inactive); with `Cc1cn(C2CCCCC2)c(=O)[nH]c1=O`, 101% (inactive).
Take `Cc1csc(NC(=O)c2sc3nc(-c4cccs4)ccc3c2N)n1`: the growth was 96.9% (inactive).
Still for that read-out and setting: with `Clc1ccc(-c2nc(NCCc3ccccc3)nc3c(NCCc4ccccc4)cnn23)cc1` the figure was 99.7% (inactive); with `Cc1nc(C)c(-c2nn3c(-c4cccc(F)c4)nnc3s2)s1`, 102% (inactive); with `COc1ccc(-c2nnc(-c3ccc4c(c3)nc(-c3ccccc3)n4C3CCCCC3)o2)cc1`, 46.4% (inactive).
The same measure, in the same setting: with `Cc1cc2c(F)c(Oc3ncnc(Nc4ccc(N5C[C@@H](C)N[C@@H](C)C5)cc4)c3C#N)cc(F)c2[nH]1` the figure was 74.1% (inactive).
On to `CCN(CC)CCCNC(=O)c1ccc(N)cc1`, for which the growth was 101% (inactive).

A further assay relates to NCI-H322M lung. Described as above. To be noted: 10 µM unless noted.
`CCCCCCNc1cc(C)nc2ccc(OC)cc12`: the growth was 67.2% (inactive).
The same measure, in the same setting: with `Cc1ccc(C)c2c1C(=O)OC2=O` the figure was 89.3% (inactive); with `CCN(CC)CCCNC(=O)c1ccc(N)cc1O`, 90.4% (inactive); with `O=[N+]([O-])c1ccc(-c2cc3c(Nc4ccc(OCc5cccc(Cl)c5)c(Cl)c4)ncnc3s2)cc1`, 82.4% (inactive).
The same measure, in the same setting: to `COC(=O)Nc1nc2ccc(C(=O)C3CC3)cc2[nH]1` belongs 50.9% (inactive); to `CCOC(=O)C(O)C(O)(c1ccccc1)c1ccccc1` (configuration not stated), 96.7% (inactive); to `N#Cc1cnn2c(-c3ccc(Cl)cc3)nc(NC3CC3)nc12`, 87.5% (inactive).
Same read-out and setting: to `O=C(C[C@@]1(O)C(=O)Nc2c(Cl)ccc(Cl)c21)c1ccc(C2CC2)cc1` belongs 53.1% (inactive); to `CN(CCC(=O)/C(=C\c1ccccc1)c1ccc(Cl)cc1)Cc1ccccc1`, 71.2% (inactive).
Take `CC1=NN(c2cccc(Cl)c2)C(=O)/C1=C\c1cn(CC(O)CN2CCCCC2)c2ccccc12` (configuration not stated): the growth was 103% (inactive).
Still for that read-out and setting: with `O=C(NCOC(O)C(Cl)(Cl)Cl)NCOC(O)C(Cl)(Cl)Cl` (configuration not stated) the figure was 91.7% (inactive).
On the same count and under the same terms, with `Cc1nn(-c2ccccc2)c2c1C(c1ccc([N+](=O)[O-])cc1)C(C#N)=C(N)O2` (configuration not stated) the figure was 116% (inactive); with `O=[N+]([O-])c1ccccc1C(O)Cc1ccc2ccccc2n1` (configuration not stated), 85.9% (inactive); with `N#Cc1cnn2c(-c3ccc(Cl)cc3)nc(NCCc3ccccc3)nc12`, 83.5% (inactive).
Still for that read-out and setting: with `CCOC(=O)C(=CNc1ccccc1[N+](=O)[O-])C(=O)OCC` the figure was 96.3% (inactive); with `Cc1ccc(NSc2ccccc2[N+](=O)[O-])cc1`, 38.6% (inactive).
On to `CN(C)CCC(O)(Cc1ccccc1)c1ccccc1` (configuration not stated), for which the growth is 120% (inactive).
On the same count and under the same terms, with `CCOc1cc(N)ccc1C(=O)NCCCN(CC)CC` the figure was 100% (inactive).
Turning to `COc1ccc(-c2nnc(SCC(=O)NC3=NN=C(c4ccccc4)CS3)o2)cc1`, the growth was 102% (inactive).
Still for that read-out and setting: with `C#C[C@]1(O)CC[C@H]2[C@@H]3CC=C4c5sc(N=C(N)N)nc5CC[C@]4(C)[C@H]3CC[C@@]21C` the figure was 27.9% (inactive); with `CCCCCCCCN(CCCCCCCC)C(=N)c1ccnc2ccccc12`, -64.5% (active); with `COc1cc(-c2ccc(N=Nc3c(O)c(C(=O)Nc4ccccc4OC)cc4ccccc34)c(OC)c2)ccc1N=Nc1c(O)c(C(=O)Nc2ccccc2OC)cc2ccccc12`, 86.8% (inactive).
`O=C1c2ccccc2C2(c3ccc(O)cc3)c3ccccc3Oc3cccc1c32` (configuration not stated): the growth was 32.5% (inactive).
Still for that read-out and setting: to `Cc1c(Cl)cccc1NS(=O)(=O)c1ccccc1` belongs 110% (inactive).
Regarding `CN(C)c1cnccn1`, the growth was 114% (inactive).
On the same count and under the same terms, to `Fc1ccc(Nc2nc3nonc3nc2Nc2ccc(F)cc2)cc1` belongs 1.32% (active); to `Cc1nc2ccccc2c(/C=C/c2ccc(Cl)cc2)c1C(=O)/C=C/c1ccc(Cl)cc1`, 5.27% (active); to `Fc1ccc(Nc2nc(Nc3ccc(-c4nc5ccccc5[nH]4)cc3)c3cn[nH]c3n2)cc1`, 84.8% (inactive).
Still for that read-out and setting: with `Nc1ccc(-c2cc3c(Nc4ccc(OCc5cccc(F)c5)c(Cl)c4)ncnc3s2)cc1` the figure was 26.6% (inactive); with `O=[N+]([O-])c1ccc(-c2cc3c(Nc4ccc(Cl)c(C(F)(F)F)c4)ncnc3s2)cc1`, 20.9% (inactive); with `O=[N+]([O-])c1ccc(-c2cc3c(Nc4ccc(Sc5nc6ccccc6s5)c(Cl)c4)ncnc3s2)cc1`, 55.5% (inactive).
On the same count and under the same terms, with `CCOC(=O)N1CCc2c(sc3c2C(=O)N[C@H](c2ccc(OC)cc2)N3)C1` the figure was 105% (inactive); with `Cc1cn(C2CCCCC2)c(=O)[nH]c1=O`, 129% (inactive); with `Cc1csc(NC(=O)c2sc3nc(-c4cccs4)ccc3c2N)n1`, 102% (inactive).
With `Clc1ccc(-c2nc(NCCc3ccccc3)nc3c(NCCc4ccccc4)cnn23)cc1`, the growth was 73.7% (inactive).
Still for that read-out and setting: with `Cc1nc(C)c(-c2nn3c(-c4cccc(F)c4)nnc3s2)s1` the figure was 106% (inactive).
With `COc1ccc(-c2nnc(-c3ccc4c(c3)nc(-c3ccccc3)n4C3CCCCC3)o2)cc1`, the growth was 87% (inactive).
Regarding `Cc1cc2c(F)c(Oc3ncnc(Nc4ccc(N5C[C@@H](C)N[C@@H](C)C5)cc4)c3C#N)cc(F)c2[nH]1`, the growth was 47.9% (inactive).
On to `CCN(CC)CCCNC(=O)c1ccc(N)cc1`, for which the growth was 94.7% (inactive).
